Hits are enriched below; roughly 10% of the tested compounds scored in any of these assays.
ROMK primary: modulators of human ROMK potassium channel. 2% of 130,000 active. B-score at 10 µM. Tet-inducible ROMK, thallium flux fluorescence; actives lie on both sides. P48048;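 active = signal ratio slope over the read window, or its plate-corrected B-score, at least 3 SD from the plate mean, either direction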;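 note: B-score of the F/F0 ratio slope over 7 to 12 s after thallium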
Insulin prom inh: TRM-6 insulin promoter activity inhibition. inhibition, % at 2 µM. 0.9% of 130,000 active. AID 1273. TRM-6 cells (human fetal islet line), insulin promoter-eGFP reporter, imaging; reporter expression induced with tamoxifen;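 active = inhibition above the mean plus 3 SD, with well images judged a real hit on visual review, cut at about 60% in these data, passing the limit was not always enough; inconclusive = inhibition over the cutoff but images rejected on review; inactive = inhibition not above the cutoff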
HCT116 bCat-KO: beta-catenin-lacking colon tumor cell growth suppression | HCT116 beta-catenin knockout viability, CellTiter-Glo, 60 h; active compounds read low | 1.5% of 140,000 active | viability, % at 10 µM | AID 818;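 active = viability at or under a set limit, the compound median less 4 SD, cut at about 6% in these data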
L major viab: reduces viability of Leishmania major promastigotes; resazurin fluorescence viability; inhibition, % at 10 µM; 9% of 200,000 active; AID 1063; in the data active = inhibition above about 50%;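 note: promastigotes grown with compound for 44 hours at 28 °C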
PTEN del growth: growth suppressors of cells with PTEN tumor suppressor deletion; HCT116 PTEN-null viability, CellTiter-Glo, 60 h; active compounds read low; viability, % at 10 µM; 1.2% of 140,000 active; AID 827;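 active = viability at or below a set limit, 4 SD under the median of all tested compounds, cut at about 3.7% in these data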;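 note: PTEN knockout HCT116 line with beta catenin targeted HCT116 as companion control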
p97 inhibitor: human p97 ATPase inhibition. recombinant p97 ATPase, Kinase-Glo ATP luminescence, 3 h. inhibition, % at 8 µM. 0.42% of 220,000 active; in the data active = inhibition above about 15%
Target sequence (P55072 whole entry, looked up): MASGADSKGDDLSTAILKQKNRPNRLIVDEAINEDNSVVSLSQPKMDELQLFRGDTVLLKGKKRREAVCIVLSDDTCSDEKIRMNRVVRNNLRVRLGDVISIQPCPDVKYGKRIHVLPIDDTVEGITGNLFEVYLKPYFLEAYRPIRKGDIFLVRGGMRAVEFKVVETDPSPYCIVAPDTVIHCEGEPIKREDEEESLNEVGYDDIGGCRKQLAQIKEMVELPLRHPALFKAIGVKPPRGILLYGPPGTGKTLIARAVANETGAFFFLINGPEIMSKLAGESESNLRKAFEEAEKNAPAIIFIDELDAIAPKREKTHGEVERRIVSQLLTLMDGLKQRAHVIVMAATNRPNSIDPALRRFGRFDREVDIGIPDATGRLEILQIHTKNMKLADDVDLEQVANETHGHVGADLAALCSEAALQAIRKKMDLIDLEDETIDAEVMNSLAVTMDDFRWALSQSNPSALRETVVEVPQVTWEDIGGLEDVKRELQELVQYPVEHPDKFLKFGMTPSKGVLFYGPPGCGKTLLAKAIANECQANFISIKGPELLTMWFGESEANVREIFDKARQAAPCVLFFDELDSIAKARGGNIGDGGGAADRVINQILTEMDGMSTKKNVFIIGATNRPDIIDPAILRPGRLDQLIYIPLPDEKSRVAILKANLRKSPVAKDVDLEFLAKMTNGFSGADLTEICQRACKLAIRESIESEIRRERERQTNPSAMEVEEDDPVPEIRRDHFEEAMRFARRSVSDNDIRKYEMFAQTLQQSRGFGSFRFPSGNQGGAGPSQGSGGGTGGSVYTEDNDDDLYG
Each line names hits and unclear results; the compound was inactive in the other large screens.

CC(=O)Nc1ccc(NC(=O)C(C)Oc2ccc(Cl)cc2Cl)cc1 (centres undefined)	L major viab 57 (no result: ROMK primary, HCT116 bCat-KO, PTEN del growth)
CN(Cc1nc(-c2ccccc2)no1)C1CCOCC1	none (no result: ROMK primary, Insulin prom inh, HCT116 bCat-KO, L major viab, PTEN del growth)
CC(=O)OC(C(=O)Nc1ccccc1C)C(OC(C)=O)C(OC(C)=O)C(OC(C)=O)C(=O)Nc1ccccc1C (centres undefined)	none (no result: ROMK primary, HCT116 bCat-KO, PTEN del growth)
COc1ccc(N(C(=O)c2ccccc2C)S(=O)(=O)c2cccs2)cc1	L major viab 94 (no result: ROMK primary)
O=C(N/N=C/c1ccccc1Br)C1CC1	none (no result: Insulin prom inh, HCT116 bCat-KO, PTEN del growth)
CCC(C)(C)NC(=S)Nc1ccccc1C	none (no result: Insulin prom inh, HCT116 bCat-KO, PTEN del growth)
Cc1ccc(C2CC(c3ccccc3)=NN2C(=S)Nc2ccccc2)o1 (centres undefined)	L major viab 69
NC(=O)CSc1nnc(Cn2c(=O)sc3ccccc32)n1-c1ccccc1	none (no result: ROMK primary, Insulin prom inh)
C=CCNC(=O)c1c(N)n(-c2cccc(S(N)(=O)=O)c2)c2nc3ccccc3nc12	L major viab 84
COc1cccc2sc(Nc3nc(-c4ccncc4)cs3)nc12	none (no result: Insulin prom inh, HCT116 bCat-KO, PTEN del growth)
Cc1n[nH]c(=O)nc1N/N=C/c1ccc(O)c([N+](=O)[O-])c1	none (no result: ROMK primary)
COc1ccc(NCc2nc3ccccc3n2CCOc2ccccc2)cc1	L major viab 87 (no result: ROMK primary)
CCCOC(=O)c1ccc(Oc2c(-c3ccc(OC)cc3O)n[nH]c2C)cc1	HCT116 bCat-KO 3.5 (no result: ROMK primary)
CC1CCCCC1NC(=O)COC(=O)c1c2c(nc3ccccc13)/C(=C/c1ccco1)CC2 (centres undefined)	none
Cc1ccc(OCCn2c(CCCO)nc3ccccc32)cc1	L major viab 54
C[n+]1ccc(C(=O)NCCC[N+](C)(C)C)cc1/C=N/O	none (no result: HCT116 bCat-KO, PTEN del growth)
CC1CCc2nc(/C(C#N)=C/c3ccncc3)sc2C1 (centres undefined)	L major viab 53 (no result: Insulin prom inh, HCT116 bCat-KO, PTEN del growth)
CC(=O)Nc1ccc(-c2csc(NCc3ccccc3)n2)cc1	L major viab 60 (no result: Insulin prom inh, HCT116 bCat-KO, PTEN del growth)
CCOc1ccc(-n2c(C)c(C(C)=O)c3cc(OCC(N)=O)ccc32)cc1	none (no result: ROMK primary, Insulin prom inh, HCT116 bCat-KO, PTEN del growth)
CC(C)(C)NC(=O)C(c1ccco1)N(C(=O)Cn1nnc(-c2ccc(F)cc2)n1)c1ccccc1F (centres undefined)	none (no result: ROMK primary)
CCOC(=O)C1=NN(N=O)C2(CC(=O)N(c3cc(C)cc(C)c3)C2=O)C1 (centres undefined)	none
CCOC(=O)c1c(NC(C)=O)sc2c(OCC(O)CNC(C)(C)C)c(Br)ccc12 (centres undefined)	L major viab 101 (no result: Insulin prom inh, HCT116 bCat-KO, PTEN del growth)
COc1ccccc1N(CC(=O)NCC1CCCO1)C(=O)CNS(=O)(=O)c1ccccc1 (centres undefined)	none (no result: Insulin prom inh, HCT116 bCat-KO, L major viab, PTEN del growth)
O=S(=O)(NCC(c1cccnc1)N1CCN(c2ccc(F)cc2)CC1)c1cccs1 (centres undefined)	L major viab 87 (no result: ROMK primary)
C/C(=N\N(Cc1ccccc1)c1ccccc1)c1cccnc1	none (no result: HCT116 bCat-KO, PTEN del growth)
Cc1ccc(S(=O)(=O)N2CCC(C(=O)NCCCOC(C)C)CC2)cc1	none (no result: ROMK primary)
CC(C)Cn1c(N)c(C(=O)COC(=O)CC23CC4CC(CC(C4)C2)C3)c(=O)n(C)c1=O	L major viab 98
O=C(Nc1ccc(NC(=O)c2cccs2)cc1Cl)c1ccco1	none (no result: HCT116 bCat-KO, PTEN del growth)
CC(CC(=O)Nc1nncs1)c1ccccc1 (centres undefined)	none
CCCCN1C(=O)C2(NNc3ccccc3O2)c2ccccc21 (centres undefined)	L major viab 96
O=C(c1ccccc1)c1c[nH]c(C(=O)NCc2cccnc2)c1	none (no result: ROMK primary, Insulin prom inh)
CCC1=Nc2cc(C(=O)NCc3ccco3)ccc2Sc2ccc(C)cc21	L major viab 67
O=C1C(Cc2ccc(Br)cc2)SC(=Nc2ccccc2)N1c1ccccc1 (centres undefined)	L major viab 54.3
Cc1cc2c(cc1C)NC(c1c(C)n(C)n(-c3ccccc3)c1=O)C1=C(CC(C)(C)CC1=O)N2 (centres undefined)	L major viab 100 (no result: ROMK primary)
Cc1cccc(CN2CCCC(C(=O)c3ccc4c5c(cccc35)CC4)C2)n1 (centres undefined)	L major viab 53 (no result: HCT116 bCat-KO, PTEN del growth)
N#Cc1c(N2CCCCC2)nc(N2CCCCC2)c2c1CCN(Cc1ccccc1)C2	L major viab 100 (no result: ROMK primary)
Cc1cc(C)n(-c2ccccc2C#N)n1	none (no result: ROMK primary, Insulin prom inh, HCT116 bCat-KO, L major viab, PTEN del growth)
O=C(c1cccs1)N1CCN(c2ncc(Br)cn2)CC1	none (no result: ROMK primary, Insulin prom inh, HCT116 bCat-KO, L major viab, PTEN del growth)
CCn1c(=O)c([N+](=O)[O-])c(N2CCSCC2)c2ccccc21	none (no result: ROMK primary, Insulin prom inh, HCT116 bCat-KO, L major viab, PTEN del growth)
CCCCC(=O)NC(c1ccc(OC)c(OC)c1)c1c(O)ccc2ccccc12 (centres undefined)	L major viab 100 (no result: ROMK primary)
CCc1ccc(N2C(=O)c3cc(N4CCOCC4)c([N+](=O)[O-])cc3C2=O)cc1	none
COc1ccc(C(=O)NCc2nnc(SCC(=O)Nc3nc4ccccc4s3)o2)cc1	none
O=C(COc1ccc2ccc(=O)oc2c1)N1CCc2ccccc21	none (no result: Insulin prom inh, HCT116 bCat-KO, PTEN del growth)
CN1CCN(C(=O)c2cc(-c3ccccc3)on2)CC1	L major viab 70
CCC(C)c1ccccc1OCCOCCN1CCCC1 (centres undefined)	L major viab 98
CC(C)Nc1nc(NC(C)C)nc(N(C)C#N)n1	Insulin prom inh 77.4 (no result: ROMK primary)
O=C(NCc1cccs1)C12CC3CC(CC(C3)C1)C2	Insulin prom inh 82 (no result: HCT116 bCat-KO, PTEN del growth)
CC(C)CNC(=S)N1CCC(C(=O)c2ccc3c(c2)OCCO3)CC1	none (no result: Insulin prom inh, HCT116 bCat-KO, PTEN del growth)
Cc1cc(=O)[nH]c2ccccc12	none (no result: ROMK primary)
COc1ccc(-n2c(C)cc(C(=O)CSc3nnc(-c4ccoc4C)n3C)c2C)cc1	none (no result: Insulin prom inh)
Cc1ccc(NC(CNS(=O)(=O)c2ccc(Cl)cc2)c2ccccc2)cc1 (centres undefined)	L major viab 53 (no result: ROMK primary)
O=C(Nc1ccccc1)N1CCN(c2cccc(C(F)(F)F)c2)CC1	L major viab 90 (no result: Insulin prom inh)
Cc1ccc(N2NC(C)(c3cccs3)NC2=S)cc1 (centres undefined)	L major viab 89
O=C1NCN(c2ccccc2)C12CCN(CCCC(c1ccc(F)cc1)c1ccc(F)cc1)CC2	L major viab 101 (no result: HCT116 bCat-KO, PTEN del growth)
CC1=C(C(=O)c2ccccc2)C(c2ccc(N3CCOCC3)cc2)NC(=O)N1 (centres undefined)	none (no result: HCT116 bCat-KO, PTEN del growth)
COc1ccc(N(CCCN2C(=O)c3cccc4cccc(c34)C2=O)C(=O)c2ccncc2)cc1	L major viab 69 (no result: HCT116 bCat-KO, PTEN del growth)
Cc1cccc(-n2c(SCc3ccc([N+](=O)[O-])cc3)nnc2-c2c[nH]c3ccccc23)c1	none (no result: HCT116 bCat-KO, PTEN del growth)
CCOC(=O)c1sc(Nc2nc3c(OC)cccc3s2)cc1C	L major viab 69
Cc1cc(NS(=O)(=O)c2ccccc2)c(C)c(Cl)c1O	HCT116 bCat-KO 2.3, PTEN del growth 2.2 (no result: ROMK primary, Insulin prom inh, L major viab, p97 inhibitor)
Cc1ccc2c(c1)c1c(n2C)-c2[nH]ncc2CC1	L major viab 98.7
COc1cc2c(cc1NC(=O)C(C)OC(=O)/C=C/c1ccc(OC(F)F)cc1)oc1ccccc12 (centres undefined)	L major viab 80.5
c1ccc(-c2cc(-c3ccccc3)n3ncnc3n2)cc1	Insulin prom inh 69 (no result: HCT116 bCat-KO, PTEN del growth)
COc1ccccc1-c1nnc(Nc2nc3c(OC)cccc3s2)o1	ROMK primary 2.4, HCT116 bCat-KO 5.1, L major viab 98

Screening data: PubChem BioAssay, several laboratories
